Giardia kill: Small Molecules that selectively kill Giardia lamblia: qHTS. hit rate 0.15% among 340,000. activity change, % at 7.66 µM, hits read low. Giardia lamblia trophozoite viability; in the data active means activity change below about -80%; inconclusive means between about -30% and that limit;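 further: parasites exposed to compound for two days anaerobically before the ATP read; on the % scale 0 is the no-effect control and ±100 the full control effect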
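ATP-content bioluminescence gauges trophozoite survival. Cells (100/well) receive compound and incubate anaerobically for 48 hrs at 37 deg C; detection reagent follows for 15-30 min at room temperature.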
RXFP1 antag: qHTS Assay for Antagonists of the Relaxin Receptor RXFP1; Relaxin receptor 1 (Homo sapiens), Q9HBX9; HEK293-RXFP1, relaxin-stimulated cAMP HTRF, 30 min; stronger effect = lower value; activity change, negative = inhibition, % at 57.5 µM; hit rate 0.59% among 350,000; AID 1259400, 2018;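 active means activity change of -60% or lower, but not beyond a set lower limit; inconclusive means change between -60% and -40%, or beyond the set limit; inactive means change above -40%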; further: on the % scale 0 is the no-effect control and ±100 the full control effect
RXFP1 ag: qHTS Assay for Agonists of the Relaxin Receptor RXFP1; Relaxin receptor 1 (Homo sapiens), Q9HBX9; HEK293T-RXFP1 cAMP TR-FRET, 30 min; response scale: percent of porcine relaxin response, buffer zero; Potency, µM (series often up to 57.5 µM), for the others: at the highest dose activation, usual class: activators; hit rate 0.3% among 370,000; further: potency means the concentration at half of the fitted maximal effect; on the % scale 0 is the no-effect control and ±100 the full control effect; nearly all actives have a fitted effect of over 60% in size
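HEK293 cells stably expressing RXFP1, treated 30 min at 37C with compounds plus PDE4 inhibitor Ro 20174; cAMP measured by HTRF TR-FRET. Normalized to buffer and 29 nM porcine relaxin; EC50 by Hill fit.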
NPSR antag: qHTS Assay for Antagonists of the Neuropeptide S Receptor: cAMP Signal Transduction. Q6W5P4. Potency, µM (titrated, usually from 38.3 µM), inactives show at the highest dose activity change, negative = inhibition, usual class: inhibitors. hit rate 1% among 220,000. CHO-NPSR cells, cAMP TR-FRET, antagonist mode; further: potency means the concentration at half of the fitted maximal effect; on the % scale 0 is the no-effect control and ±100 the full control effect; nearly all actives have a fitted effect of over 50% in size
Target sequence (Q6W5P4 whole entry, looked up): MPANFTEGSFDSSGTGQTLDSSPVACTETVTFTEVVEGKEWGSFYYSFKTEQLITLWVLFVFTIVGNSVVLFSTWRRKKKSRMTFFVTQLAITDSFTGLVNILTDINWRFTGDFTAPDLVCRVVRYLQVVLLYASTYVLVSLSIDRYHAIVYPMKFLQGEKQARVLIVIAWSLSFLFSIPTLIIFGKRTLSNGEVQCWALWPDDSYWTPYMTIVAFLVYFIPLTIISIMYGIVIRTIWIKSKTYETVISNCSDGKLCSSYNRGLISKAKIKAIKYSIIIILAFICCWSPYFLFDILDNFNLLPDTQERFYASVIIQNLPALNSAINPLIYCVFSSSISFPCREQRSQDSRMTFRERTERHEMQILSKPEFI
BRCA1 expr act: qHTS Assay to Identify Small Molecule Activators of BRCA1 Expression. MCF7-BRCA1-FFLuc reporter, luminescence, 48 h; response scale: scaled: vehicle 0%, 10 µM genistein 100%. Potency, µM (doses to about 46.1 µM), without a hit: at the top dose activation, most hits filed as activators. hit rate 1.1% among 380,000; further: potency means the concentration at half of the fitted maximal effect; nearly all actives have a fitted effect of over 80% in size
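MCF7-BRCA1-FFLuc, 2000 cells/well; 2 h attach, 37 °C/5% CO2; compound 48 h; luciferase substrate 15 min; luminescence end-point. Norm. to genistein 10 microM max activation and DMSO; concentration-response curves fitted.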
IL2 activator: qHTS of IL-2 Activators. IL-2 activation reporter assay, cell-based qHTS; stimulated with anti-CD3/CD4/CD28 beads; in transgenic mouse T cells. AID 652025, 2013. hit rate 0.065% among 360,000. activation, % (series mostly up to about 46 µM); in the data active means activation above about 50%; inconclusive means mostly about 30% to 49%; further: 0% is about no effect
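First, unstimulated transgenic mouse T cells were exposed to compound for 60 min. Next, anti-CD3/anti-CD4-coated beads with anti-CD28 were added. Finally, after 18 h at 37 degrees C, EGFP and DsRed were imaged.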
Active calls of the source: *; u = inconclusive; x = no result shown; [ ] = dose if it differs, or a comment. An excerpt weighted towards active compounds, which were near 1.9% of everything screened. Unless noted, the call rests on the fitted dose curve; in most records, active means well fitted curve in the direction sought with a large enough effect; inconclusive means small, poorly fitted or top-dose-only effect, or another doubt; inactive means no such curve, though single readings can be large; an effect the other way counts as inactive or inconclusive.

SMILES	Giardia kill	RXFP1 antag	RXFP1 ag	NPSR antag	BRCA1 expr act	IL2 activator
N#CCc1ccc(NC(=O)/C=C/c2ccc([N+](=O)[O-])o2)cc1	u	-6	1%	6.3µM*	-104%	-5
CCC(=O)Nc1cccc(C(=O)OCC(=O)c2ccccc2Cl)c1	0	-14	2%	-1%[46.1 µM]	7.9µM*	-3
CC(Oc1ccc(Cl)cc1Cl)c1nc(-c2ccc(NC(=O)c3ccccn3)cc2)no1 (stereo not given)	6	-8	-1%	-19%[46.1 µM]	1.3µM*	1
Cc1ccc(C)c(NC(=O)CSc2cn(CC(=O)N3CCCC3)c3ccccc23)c1	x	-8	2%	x	x	x
C(=N\N1CCN(c2ccccn2)CC1)/c1cccc2ccccc12	2	-29	4%	31%	5%	-5
CC(=O)c1cccc(NC(=O)c2cc(C(C)C)on2)c1	13	1	1%	-5%[46.1 µM]	3.2µM*	0
C[C@@H]1C[C@H]2[C@@H]3CCC4=CC(=O)C=C[C@]4(C)[C@@]3(F)C(O)C[C@]2(C)[C@@]1(O)C(=O)CO (stereo not given in full)	-15	x	x	x	-21%	x
Cc1cccc(OCCn2c(CCNC(=O)C3CCCCC3)nc3ccccc32)c1	18	x	x	x	-20%	x
Cc1cc(/C=C/c2c(C)cnc3ccccc23)ccc1N(C)C	x	x	x	x	-51%	x
CC(NC(=O)C(=O)N1CCCCC1)C(c1cccs1)N1CCN(Cc2ccccc2)CC1 (stereo not given)	-8	-66*	3%	x	3%	0
O=C1/C(=C/c2ccccn2)SC(=S)N1c1ccc(O)cc1	5	-2	8%	-9%	-15%	1
CCCCS/C(N)=N/N=C/c1ccccc1O	-21	6	0%	-4%[46.1 µM]	7.9µM*	-2
COc1ccc(CN2C(=O)c3cccnc3C2=O)cc1S(=O)(=O)N1CCCCC1C (stereo not given)	-3	28	7.1µM*	x	2%	-1
Cc1csc(NC(=O)Cc2c(F)cccc2Cl)n1	4	-12	2%	x	4.5µM*	-3
Cn1c(=O)c2c(ncn2CC(=O)NC2CCCCC2)n(C)c1=O	32	4	16µM*	x	1%	-3
COc1cc(OC)nc(O[C@H](C(=O)O)C(OC)(c2ccccc2)c2ccccc2)n1	x	-21	x	x	x	x
CCOC(=O)c1c(NC(=O)CSc2n[nH]c(-c3ccco3)n2)sc(C)c1C	10	-75*	-1%	-9%[46.1 µM]	-8%	-2
NS(=O)(=O)c1ccc(CCNC(=O)C2CCN(c3ncnc4c3nc3n4CCCCC3)CC2)cc1	-1	15	16µM*	x	-14%	-1
Cc1cc(C)c2nc(C)cc(Nc3cccc(C(=O)O)c3)c2c1	x	-17	3%	x	x	x
O=C(C(Br)=Cc1ccccc1)c1ccccc1	-12	-91*	x	x	-98%	-6
COc1cc([N+](=O)[O-])ccc1NC(=O)COC(=O)c1n[nH]c2ccccc12	0	2	4%	-17%	-73%	-4
CC(C)NC(=O)Cn1cnc2c1c(=O)n(C)c(=O)n2C	8	7	6%	-11%[46.1 µM]	-3%	-1
O=C(CN1C(=O)c2ccccc2C1=O)Nc1ccc(N2CCOCC2)cc1	-1	-7	-1%	-11%[46.1 µM]	0%	2
COc1ccc(-c2cc(C3C4C=CCCC4(C)C(=O)N3Cc3ccccc3)ccc2F)cc1OC (stereo not given)	-26	x	x	x	x	x
Cn1cc(Cl)c(C(=O)N/N=C/c2ccc3c4c(cccc24)CC3)n1	-30	-7	1%	x	1.3µM*	-3
SMILES	Giardia kill	RXFP1 antag	RXFP1 ag	NPSR antag	BRCA1 expr act	IL2 activator
CN(C)c1ccc(/C=C/c2nc3ccccc3s2)cc1Cl	x	x	x	x	32%	x
CN(C)C(=O)COc1ccc2cc(-c3ccccc3)c(=O)oc2c1	7	-2	9%	-10%[46.1 µM]	11µM*	-1
N#CC(C(=O)OC1CCCCC1)c1nc2ccccc2nc1N1CCOCC1 (stereo not given)	5	12	7%	u	-18%	70*
CCCN1C(=O)c2ccccc2NC1c1ccc(OC)c(COc2cccc(OC)c2)c1 (stereo not given)	u	x	x	x	-18%	x
COC(=O)c1ccc(Cl)cc1NC(=O)N1CC=C(c2c[nH]c3ccccc23)CC1	x	-14	-1%	x	x	x
Cc1cccc(NC(=O)Cn2c(=O)n(CCc3ccccc3)c(=O)c3sc4ccccc4c32)c1	x	15	21%	x	x	x
CCCCCCCCNc1ccc(/C=C/c2ccnc3ccccc23)cc1	x	x	x	x	-2%	x
CCN(CC)C(=O)C(=O)Nc1ccc(F)c(Cl)c1	-13	4	0%	11%	8.9µM*	0
Cc1ccc(Cl)cc1-n1ncc2c(N3CCN(Cc4ccccc4)CC3)ncnc21	x	-81*	3%	x	x	x
CCOc1ccc(N(CC(=O)Nc2ccccc2)S(C)(=O)=O)cc1	-12	0	1%	1%[46.1 µM]	49%	0
Cc1cccc(CCN(C(=O)c2csnn2)C(C(=O)NC2CCCC2)c2ccco2)c1 (stereo not given)	3	-73*	3%	x	-34%	0
CCOC(=O)c1cccc(NS(=O)(=O)c2ccc3[nH]c4c(c3c2)CCCC4)c1	x	-6	-1%	x	x	x
O=C(Cc1ccccc1)NCC(=O)OCC(=O)c1ccc2ccccc2c1	-10	x	x	x	-13%	x
O=C(Cn1ncc(Cl)c(Cl)c1=O)N1CCN(S(=O)(=O)c2ccc3ccccc3c2)CC1	-2	-21	3%	13µM*	-97%	-3
O=C(O)C(=O)Nc1nc(-c2ccc3c(c2)OCCO3)cs1	17	13	-4%	x	49%	0
Cc1cc(C)nc(NC(=O)Nc2ccc(F)cc2F)n1	-10	8	0%	x	4µM*	-1
COc1ccc(CCNC(=O)c2nn(C)cc2Cl)cc1	12	-12	0%	1%[46.1 µM]	7.9µM*	-2
CC(C)(C)c1ccc(C(=O)C[n+]2ccccc2Cl)cc1	x	x	x	x	7.9µM*	x
O=C(Nc1cccnc1)c1ccc(CSc2ccccc2)cc1	-26	-10	0%	-59%	18%	-1
O=C1c2ccccc2C(=O)c2c(Nc3ccc(CCO)cc3)ccc(O)c21	5	-3	-20%	u	-67%	-3
COc1ccc(CC(=O)OCC(=O)c2ccc[nH]2)cc1	-10	-8	3%	x	-7%	-2
N#Cc1nc(-c2cccs2)oc1NCCc1ccccc1	-11	-5	6%	-23%[46.1 µM]	11µM*	0
C/C=C/C(=O)[C@@H](C)[C@@H](/C=C/C[Si](C)(C)C)C(C)C	-26	x	x	x	x	x
COc1cccc(CNC(=O)Cc2ccc(NC(=O)N3CCSc4ncccc43)cc2)c1OC	x	-6	3%	x	x	x
CN(N=O)C(=O)N[C@@H]1[C@@H](O)[C@H](O)[C@@H](CO)O[C@@H]1O	x	8	x	x	x	x

From PubChem
